Screens deposited in PubChem by National Center for Advancing Translational Sciences (NCATS).
The list is not random: actives were taken first. Their share in the collection is about 19%.
HepG2 viability = qHTS for Inhibitors of TGF-b: Cytotox Counterscreen; HepG2 CAGA-GFP viability, ATP luminescence, 18 h; 0.76% of 410,000 active; AID 588856, 2011; Potency, µM (doses to about 46.1 µM), without a hit: top-dose activity change, negative = cytotoxicity, hits mostly cytotoxic; also: potency is read from the fitted curve at half-maximal effect
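CellTiter-Glo luminescence gave cytotoxicity after 18 hours at 37 degrees C. The cells were HepG2 CAGA-GFP in 1% FBS DMEM, stimulated with 500 pg/mL TGF-beta after compound addition. %Activity was normalised to no-cell wells (complete cell-killing) and DMSO (no toxicity), and curves were fitted and classified.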
TGFb SMAD3 inh = qHTS for Inhibitors of TGF-b | HepG2 CAGA-GFP TGF-b/SMAD3 reporter, GFP fluorescence, 18 h; TGF-beta stimulated, 500 pg/mL final | Potency, µM (highest dose often 46.1 µM), for the others: at the top dose activity, negative = inhibition, hits mostly inhibitors | 1.2% of 410,000 active; also: potency is read from the fitted curve at half-maximal effect; % is scaled to controls: 0 for no effect and ±100 for the full control effect; nearly all actives have a fitted effect of over 65% in size
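Cell-based qHTS in HEPG2 carrying a CAGA-GFP Smad reporter; compounds added before 500 pg/mL final TGF-beta, 18 h incubation at 37 degrees C, GFP fluorescence quantified per cell by imaging cytometry.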
IL-1B inflam inh = qHTS for Inhibitors of Inflammasome Signaling: IL-1-beta AlphaLISA Primary Screen | THP-1 LPS/ATP IL-1B secretion, AlphaLISA, 16 h; active compounds read low | activity change, % at 57.5 µM | 4.7% of 360,000 active | AID 743279, 2014; in the data active = activity change below about -50%; inconclusive = mostly about -30% to -49%; also: % is scaled to controls: 0 for no effect and ±100 for the full control effect
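Secreted IL-1B measured by AlphaLISA bead assay after 16 h compound exposure of THP-1 cells; compounds (final up to 57.5 uM) added 1 h before LPS (250 ng/mL) and ATP (1.25 mM) stimulation; lower signal means less secretion.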
TDP1 cell CPT = qHTS for Inhibitors of human tyrosyl-DNA phosphodiesterase 1 (TDP1): qHTS in cells in presence of CPT | 12% of 420,000 active | Potency, µM (doses to about 46.2 µM), inactives show at the top dose activity change, negative = growth inhibition, most hits filed as inhibitors | chicken DT40 Tdp1-/-;hTDP1 cells + 20 nM CPT, ATP luminescence, 48 h; also: potency is read from the fitted curve at half-maximal effect; % is scaled to controls: 0 for no effect and ±100 for the full control effect; nearly all actives have a fitted effect of over 55% in size
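Cell growth measured by CellTiter-Glo luminescence after a minimum 48 h, 37 C compound exposure with 20 nM CPT in Tdp1-knockout DT40 cells stably expressing hTDP1, seeded 400/well; qHTS titration format.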
TDP1 inh = qHTS Assay for Inhibitors of Tyrosyl-DNA Phosphodiesterase (TDP1). recombinant TDP1, AlphaScreen DNA substrate cleavage. Potency, µM (titrated, usually from 130 µM), without a hit: at the top dose activity change, negative = inhibition, actives largely listed as inhibitors. 0.28% of 350,000 active. AID 485290, 2010; also: potency is read from the fitted curve at half-maximal effect; % is scaled to controls: 0 for no effect and ±100 for the full control effect; nearly all actives have a fitted effect of over 40% in size
Target sequence (Q9NUW8 whole entry, looked up): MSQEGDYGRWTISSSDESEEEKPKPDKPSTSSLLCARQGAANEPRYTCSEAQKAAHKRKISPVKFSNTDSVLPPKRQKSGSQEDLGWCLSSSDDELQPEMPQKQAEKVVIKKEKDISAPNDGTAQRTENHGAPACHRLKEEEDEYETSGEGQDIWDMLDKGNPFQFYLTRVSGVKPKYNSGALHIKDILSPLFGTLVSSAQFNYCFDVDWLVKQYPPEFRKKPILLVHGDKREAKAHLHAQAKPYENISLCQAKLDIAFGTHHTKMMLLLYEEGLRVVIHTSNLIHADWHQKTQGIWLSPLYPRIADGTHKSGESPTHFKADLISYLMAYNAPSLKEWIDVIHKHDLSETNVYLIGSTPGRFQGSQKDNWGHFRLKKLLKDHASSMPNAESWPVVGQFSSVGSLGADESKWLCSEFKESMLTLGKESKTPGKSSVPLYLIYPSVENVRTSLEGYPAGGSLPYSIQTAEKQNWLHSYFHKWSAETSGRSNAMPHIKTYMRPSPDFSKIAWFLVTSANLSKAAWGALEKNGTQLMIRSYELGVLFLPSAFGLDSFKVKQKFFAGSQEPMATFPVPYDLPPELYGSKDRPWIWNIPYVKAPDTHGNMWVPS
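Compounds were preincubated with Tdp1 (1 nM final) for 15 min at room temperature before substrate (15 nM final) started a 5 min reaction; beads (10 ug/ml final) were then added for 10 min before AlphaScreen detection.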
DT40 TDP1 no CPT = qHTS for Inhibitors of human tyrosyl-DNA phosphodiesterase 1 (TDP1): qHTS in cells in absence of CPT; DT40 Tdp1-/- hTDP1 cells, no CPT, ATP luminescence, 48 h; Potency, µM (series often up to 46.2 µM), for the others: at the top dose activity change, negative = growth inhibition, most hits filed as inhibitors; 15% of 420,000 active; AID 686978, 2013; also: potency is read from the fitted curve at half-maximal effect; % is scaled to controls: 0 for no effect and ±100 for the full control effect; nearly all actives have a fitted effect of over 55% in size
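No-CPT arm: Tdp1-/-;hTDP1 DT40 cells (400/well) plus compounds, incubated ≥48 hr at 37 °C. Readout CellTiter-Glo luminescence.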
* = called active by the depositor; [ ] = remark or other dose. Unless noted, calls follow the shape of the dose curve; as a rule, active = well fitted curve in the direction sought with a large enough effect; inconclusive = small, poorly fitted or top-dose-only effect, or another doubt; inactive = no such curve, though single readings can be large; an effect the other way counts as inactive or inconclusive.

`Cc1cc(OCc2cc(C(=O)N3CCC(Oc4cccnc4)CC3)no2)cc(C)c1Cl` gave HepG2 viability -28%, TGFb SMAD3 inh inconclusive, IL-1B inflam inh -62*, TDP1 cell CPT 13µM*, TDP1 inh 3% and DT40 TDP1 no CPT 15µM*.
Screening C=CCn1c(O)c(N=NC(=O)c2cccnc2)c2cc(Br)ccc21 returned HepG2 viability -4%, TGFb SMAD3 inh -12%, IL-1B inflam inh 19, TDP1 cell CPT -25%, TDP1 inh 9% and DT40 TDP1 no CPT -25%.
O=C(c1ccc([N+](=O)[O-])o1)N1CCc2ccccc2C1 was read as HepG2 viability -85%, TGFb SMAD3 inh inconclusive, IL-1B inflam inh -28, TDP1 cell CPT 21µM*, TDP1 inh 2% and DT40 TDP1 no CPT 15µM*.
Screening CNc1nc(NCC2CCCCC2)c2sccc2n1 returned HepG2 viability -6%, TGFb SMAD3 inh inconclusive, IL-1B inflam inh -21, TDP1 cell CPT 13µM* and DT40 TDP1 no CPT 13µM*.
Screening Cc1cccc(N2CCN(C(=O)CN3C(=O)COc4ccc(S(=O)(=O)N5CCCC5)cc43)CC2)c1C returned HepG2 viability 4%, TGFb SMAD3 inh 1% and TDP1 inh 1%.
For CN(C)N=Nc1nc2c(c(=O)n(C)c(=O)n2C)n1CC1CO1 (configuration not stated) the results were HepG2 viability -14%, TGFb SMAD3 inh inconclusive, IL-1B inflam inh 13, TDP1 cell CPT 3.7µM*, TDP1 inh 0% and DT40 TDP1 no CPT 15µM*.
`CCOC(=O)c1c(CNCCN(CC)CC)n(C)c2cc(Br)c(OC)cc12` gave HepG2 viability 1%, TGFb SMAD3 inh 91%, IL-1B inflam inh inconclusive, TDP1 cell CPT inconclusive, TDP1 inh 3% and DT40 TDP1 no CPT inconclusive.
Cc1c(C(=O)N2CCC(C)CC2)c(S(=O)(=O)NCc2ccc(Cl)cc2)c(C)n1C was read as HepG2 viability -28%, TGFb SMAD3 inh -31%, TDP1 cell CPT inconclusive, TDP1 inh 4% and DT40 TDP1 no CPT -27%.
For COc1c(C)cc(S(=O)(=O)Nc2cccc(-c3ccc(N4CCOCC4)nn3)c2)c(C)c1C the results were HepG2 viability -27%, TGFb SMAD3 inh -33%, TDP1 cell CPT 23µM*, TDP1 inh 11% and DT40 TDP1 no CPT inconclusive.
`CC(=O)Nc1cc(-c2cccc(C(=O)N(C)C)c2)cn2c(-c3cccc(C(=O)N(C)C)c3)cnc12` gave HepG2 viability -45%, TGFb SMAD3 inh 24%, IL-1B inflam inh -4, TDP1 cell CPT inconclusive and DT40 TDP1 no CPT inconclusive.
For CCOC(=O)c1ccc(-n2c(-c3ccc(C)cc3)c(C)n3c4c(=O)n(C)c(=O)n(C)c4nc23)cc1 the results were HepG2 viability -24%, TGFb SMAD3 inh -2% and TDP1 inh -1%.
COCC(C)NCc1cc2ccc(OC)cc2nc1N1CCN(c2ccc(F)cc2)CC1 (configuration not stated) was read as TDP1 cell CPT -6%[9.04 µM] and DT40 TDP1 no CPT 13µM*.
`COc1ccccc1C1CN(Cc2c(C)nn(C)c2Cl)Cc2ccccc2O1` (configuration not stated) gave TDP1 cell CPT -6%[9.04 µM] and DT40 TDP1 no CPT -1%.
Screening O=C(NC1CCN(S(=O)(=O)c2ccc(Cl)c(F)c2)CC1)c1cccnc1 returned HepG2 viability 7%, TGFb SMAD3 inh 6%, IL-1B inflam inh -8, TDP1 cell CPT -13% and DT40 TDP1 no CPT -26%.
Screening COc1cc(C(F)(F)F)c(C(=O)N(C)Cc2cc(Cl)cc(Cl)c2)cn1 returned HepG2 viability -2%, TGFb SMAD3 inh inconclusive, IL-1B inflam inh 15, TDP1 cell CPT inconclusive, TDP1 inh 0% and DT40 TDP1 no CPT 15µM*.
Screening COc1ccc(CNc2nc3c(c(=O)n(Cc4ccc(Cl)cc4)c(=O)n3C)n2C)cc1 returned HepG2 viability -8%, TGFb SMAD3 inh -5%, IL-1B inflam inh inconclusive, TDP1 cell CPT 18µM*, TDP1 inh 8% and DT40 TDP1 no CPT 23µM*.
For O=[N+]([O-])c1cccc(N(CC(O)CN2CCCC2)S(=O)(=O)c2ccccc2)c1 (configuration not stated) the results were HepG2 viability 9%, TGFb SMAD3 inh 0%, IL-1B inflam inh -14, TDP1 cell CPT -8%, TDP1 inh 6% and DT40 TDP1 no CPT 8%.
O=C(COC(=O)c1cc(Br)ccc1O)c1ccc(F)cc1 was read as HepG2 viability 6%, TGFb SMAD3 inh 4%, IL-1B inflam inh -25, TDP1 cell CPT 2%, TDP1 inh 0% and DT40 TDP1 no CPT -4%.
Cc1ccccc1OC1CCN(C(=O)C2CCC(=O)N(C3CCCC3)C2)CC1 (configuration not stated) was read as HepG2 viability -34%, TGFb SMAD3 inh inconclusive, IL-1B inflam inh 36, TDP1 cell CPT inconclusive, TDP1 inh 4% and DT40 TDP1 no CPT 15µM*.
`Cc1ccc(NC(=O)CN2C(=O)c3ccccc3Sc3ccc(C(=O)N4CCOCC4)cc32)c(Cl)c1` gave HepG2 viability -18%, TGFb SMAD3 inh inconclusive, TDP1 cell CPT -14%, TDP1 inh 4% and DT40 TDP1 no CPT inconclusive.
Screening COc1ccc(-n2c(C)c(C(C)=O)c3cc(OC(C)=O)ccc32)cc1 returned HepG2 viability 0%, TGFb SMAD3 inh -8%, IL-1B inflam inh 35, TDP1 cell CPT 5.2µM* and DT40 TDP1 no CPT 7.3µM*.
For Nc1ccc(Sc2cc(Cl)nc(N)n2)cc1 the results were TDP1 inh 11%.
